The structures appear in SMILES notation. For some of these results: Measured potencies and affinities stand elsewhere.

Common to all, as to parameters: scale not given: direction of the effect not stated beside the values
The target in experiment [1] is Protein translocase subunit SecA (Escherichia coli (strain K12)) (UniProt P10408). Kind of experiment: Assay to Identify E. coli SecA ATPase Inhibitors. The class given is functional. The following applies: 30 µM.
Experiment [2] addresses T1, Ubiquitin-activating enzyme e1, putative (Leishmania donovani (strain BPK282A1)) (UniProt E9BSI1).
T1 sequence (whole entry): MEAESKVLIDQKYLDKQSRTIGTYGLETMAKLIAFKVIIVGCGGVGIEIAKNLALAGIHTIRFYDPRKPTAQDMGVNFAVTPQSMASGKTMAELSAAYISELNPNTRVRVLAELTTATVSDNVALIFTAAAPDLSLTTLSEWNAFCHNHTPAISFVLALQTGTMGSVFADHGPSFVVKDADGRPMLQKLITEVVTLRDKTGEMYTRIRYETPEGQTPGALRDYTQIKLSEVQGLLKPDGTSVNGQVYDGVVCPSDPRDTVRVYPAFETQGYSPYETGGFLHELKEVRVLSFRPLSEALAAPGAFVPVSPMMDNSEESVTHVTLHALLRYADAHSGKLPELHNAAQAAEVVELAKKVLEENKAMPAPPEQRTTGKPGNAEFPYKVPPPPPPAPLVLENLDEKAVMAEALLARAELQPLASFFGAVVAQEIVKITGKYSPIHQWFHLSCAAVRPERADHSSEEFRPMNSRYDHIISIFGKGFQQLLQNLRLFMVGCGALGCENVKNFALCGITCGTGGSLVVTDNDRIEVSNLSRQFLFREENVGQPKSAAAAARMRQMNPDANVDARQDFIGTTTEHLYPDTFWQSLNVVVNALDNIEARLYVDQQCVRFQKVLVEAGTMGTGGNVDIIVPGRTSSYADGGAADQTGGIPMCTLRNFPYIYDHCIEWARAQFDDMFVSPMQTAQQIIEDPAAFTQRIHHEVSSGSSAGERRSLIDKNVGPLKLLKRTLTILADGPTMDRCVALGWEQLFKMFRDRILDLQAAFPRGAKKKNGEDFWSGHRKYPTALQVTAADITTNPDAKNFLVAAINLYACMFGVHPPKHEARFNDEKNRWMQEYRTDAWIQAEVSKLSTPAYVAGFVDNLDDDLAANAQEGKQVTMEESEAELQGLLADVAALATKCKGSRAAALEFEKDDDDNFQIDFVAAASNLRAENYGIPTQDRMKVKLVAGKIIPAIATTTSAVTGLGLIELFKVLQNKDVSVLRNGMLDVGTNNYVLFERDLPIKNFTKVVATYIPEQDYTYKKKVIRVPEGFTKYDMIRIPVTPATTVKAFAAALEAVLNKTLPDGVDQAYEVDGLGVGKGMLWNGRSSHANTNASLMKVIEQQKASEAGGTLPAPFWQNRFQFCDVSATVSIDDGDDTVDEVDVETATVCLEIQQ
Kind of experiment: Leishmania donovani Ubiquitin Activating Enzyme (LdE1). The format is functional. The following applies: 30 µM.

The target in experiment [3] is AMP-activated protein kinase, AMPK (Homo sapiens) (UniProt P54646+O43741+P54619+Q9UGJ0+Q9Y478+Q13131+Q9UGI9). Nature of the experiment: AMP-dependent Kinase enzyme assay. An in vitro enzyme assay that detects ADP turnover that is directly proportional to AMPK activity. This uses naive AMPK that is activated during the assay with MK-8722. The class given is functional. The following applies: 30 µM.

For experiment [4], the target named is Sialic acid-binding Ig-like lectin 9 (Homo sapiens) (UniProt Q9Y336). Kind of experiment: Hs-Siglec9 ALPHAscreen SOP 20170721. The following applies: 10 µM. (In Alpha technology, singlet oxygen from a donor bead excites a nearby acceptor bead.)
For a further experiment, the system named is Trypanosoma cruzi. Kind of experiment: Trypanosoma cruzi phosphomannomutase and mannose-1-phosphate guanylyltransferase assay. The following applies: 10 µM. The class given is functional.
Experiment [5] concerns the target T2, Arginase-2, mitochondrial (Homo sapiens) (UniProt P78540).
T2 sequence (whole entry): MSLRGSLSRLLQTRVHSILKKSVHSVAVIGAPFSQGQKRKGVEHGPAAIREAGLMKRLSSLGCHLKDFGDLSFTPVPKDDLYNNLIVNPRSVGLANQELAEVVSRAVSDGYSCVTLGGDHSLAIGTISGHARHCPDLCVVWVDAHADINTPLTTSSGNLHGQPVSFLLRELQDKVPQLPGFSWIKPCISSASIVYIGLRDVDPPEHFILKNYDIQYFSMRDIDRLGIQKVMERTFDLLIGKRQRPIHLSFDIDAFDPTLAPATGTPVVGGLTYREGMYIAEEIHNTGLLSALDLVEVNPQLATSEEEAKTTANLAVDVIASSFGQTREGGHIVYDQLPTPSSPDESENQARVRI
Nature of the experiment: in vitro enzyme assay to detect the production of urea directly proportional to the activity of Arginase II. Note: in the data most compounds retested in dose-response had high values. The following applies: 33.3 µM. The format is functional.

Experiment [6] deals with T3, Proteasome subunit beta (Trypanosoma cruzi) (UniProt O96673).
T3 sequence (whole entry): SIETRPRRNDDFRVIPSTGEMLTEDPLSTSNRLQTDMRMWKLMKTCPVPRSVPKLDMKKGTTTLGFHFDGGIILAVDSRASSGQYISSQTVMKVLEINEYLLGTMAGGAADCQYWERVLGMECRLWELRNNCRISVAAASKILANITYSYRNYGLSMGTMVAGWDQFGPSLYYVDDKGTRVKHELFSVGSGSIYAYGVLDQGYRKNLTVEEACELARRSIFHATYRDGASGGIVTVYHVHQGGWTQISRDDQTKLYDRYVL
Kind of experiment: Trypanosoma cruzi proteasome chymotrypsin-like activity (TcProtChymo) assay. Note: in the data most compounds retested in dose-response had high values. The format is functional. The following applies: 9.37 µM.

Another experiment is filed under the species Homo sapiens. Kind of experiment: To identify inhibition of the IFN signalling (Jak-Stat) pathway via expression of an eGFP reporter gene under the control of an IFN-stimulated response element (ISRE) containing MxA promoter. The class given is functional. The following applies: 30 µM. On the technique in general: In a reporter assay the amount or activity of a reporter protein is the signal.

Experiment [7] concerns the target T4, Tyrosyl-tRNA synthetase, putative (Trypanosoma cruzi (strain CL Brener)) (UniProt Q4DSP6).
T4 sequence (whole entry): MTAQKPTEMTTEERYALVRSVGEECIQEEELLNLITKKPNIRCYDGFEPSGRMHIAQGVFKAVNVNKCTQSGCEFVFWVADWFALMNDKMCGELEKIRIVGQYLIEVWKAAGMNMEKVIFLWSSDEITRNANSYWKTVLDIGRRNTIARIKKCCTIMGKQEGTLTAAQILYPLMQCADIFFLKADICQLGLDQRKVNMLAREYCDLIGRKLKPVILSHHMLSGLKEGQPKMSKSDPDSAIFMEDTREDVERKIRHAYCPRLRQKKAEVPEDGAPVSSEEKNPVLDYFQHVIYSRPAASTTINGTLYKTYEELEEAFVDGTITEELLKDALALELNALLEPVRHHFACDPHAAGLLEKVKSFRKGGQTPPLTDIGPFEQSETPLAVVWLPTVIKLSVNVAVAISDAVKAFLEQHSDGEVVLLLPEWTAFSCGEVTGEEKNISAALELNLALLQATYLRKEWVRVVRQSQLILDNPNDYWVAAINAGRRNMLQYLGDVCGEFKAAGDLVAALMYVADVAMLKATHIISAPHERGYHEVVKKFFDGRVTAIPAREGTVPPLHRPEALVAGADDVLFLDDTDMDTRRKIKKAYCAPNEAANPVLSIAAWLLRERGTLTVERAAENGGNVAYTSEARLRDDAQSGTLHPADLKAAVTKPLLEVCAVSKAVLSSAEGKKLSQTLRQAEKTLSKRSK
Nature of the experiment: Trypanosoma cruzi tyrosyl tRNA synthetase (TcYRS) _High Tyrosine SOP. Note: in the data most compounds retested in dose-response had high values. The format is functional. The following applies: 30 µM.

Experiment [8] has as its target T4, Tyrosyl-tRNA synthetase, putative (Trypanosoma cruzi (strain CL Brener)). Kind of experiment: Trypanosoma cruzi tyrosyl tRNA synthetase (TcYRS) SOP. The class given is functional. The following applies: 30 µM.
Experiment [9] addresses Chromo domain-containing protein 1 (Saccharomyces cerevisiae (strain ATCC 204508 / S288c) (Baker's yeast)) (UniProt P32657). Kind of experiment: ScCHD-1 Enzyme Inhibition Assay. Note: in the data most compounds retested in dose-response had high values. The following applies: 30 µM. The class given is functional.

Chain of Chromo domain-containing protein 1 (Saccharomyces cerevisiae (strain ATCC 204508 / S288c) (Baker's yeast)) (P32657 whole entry, the tested form may be a part): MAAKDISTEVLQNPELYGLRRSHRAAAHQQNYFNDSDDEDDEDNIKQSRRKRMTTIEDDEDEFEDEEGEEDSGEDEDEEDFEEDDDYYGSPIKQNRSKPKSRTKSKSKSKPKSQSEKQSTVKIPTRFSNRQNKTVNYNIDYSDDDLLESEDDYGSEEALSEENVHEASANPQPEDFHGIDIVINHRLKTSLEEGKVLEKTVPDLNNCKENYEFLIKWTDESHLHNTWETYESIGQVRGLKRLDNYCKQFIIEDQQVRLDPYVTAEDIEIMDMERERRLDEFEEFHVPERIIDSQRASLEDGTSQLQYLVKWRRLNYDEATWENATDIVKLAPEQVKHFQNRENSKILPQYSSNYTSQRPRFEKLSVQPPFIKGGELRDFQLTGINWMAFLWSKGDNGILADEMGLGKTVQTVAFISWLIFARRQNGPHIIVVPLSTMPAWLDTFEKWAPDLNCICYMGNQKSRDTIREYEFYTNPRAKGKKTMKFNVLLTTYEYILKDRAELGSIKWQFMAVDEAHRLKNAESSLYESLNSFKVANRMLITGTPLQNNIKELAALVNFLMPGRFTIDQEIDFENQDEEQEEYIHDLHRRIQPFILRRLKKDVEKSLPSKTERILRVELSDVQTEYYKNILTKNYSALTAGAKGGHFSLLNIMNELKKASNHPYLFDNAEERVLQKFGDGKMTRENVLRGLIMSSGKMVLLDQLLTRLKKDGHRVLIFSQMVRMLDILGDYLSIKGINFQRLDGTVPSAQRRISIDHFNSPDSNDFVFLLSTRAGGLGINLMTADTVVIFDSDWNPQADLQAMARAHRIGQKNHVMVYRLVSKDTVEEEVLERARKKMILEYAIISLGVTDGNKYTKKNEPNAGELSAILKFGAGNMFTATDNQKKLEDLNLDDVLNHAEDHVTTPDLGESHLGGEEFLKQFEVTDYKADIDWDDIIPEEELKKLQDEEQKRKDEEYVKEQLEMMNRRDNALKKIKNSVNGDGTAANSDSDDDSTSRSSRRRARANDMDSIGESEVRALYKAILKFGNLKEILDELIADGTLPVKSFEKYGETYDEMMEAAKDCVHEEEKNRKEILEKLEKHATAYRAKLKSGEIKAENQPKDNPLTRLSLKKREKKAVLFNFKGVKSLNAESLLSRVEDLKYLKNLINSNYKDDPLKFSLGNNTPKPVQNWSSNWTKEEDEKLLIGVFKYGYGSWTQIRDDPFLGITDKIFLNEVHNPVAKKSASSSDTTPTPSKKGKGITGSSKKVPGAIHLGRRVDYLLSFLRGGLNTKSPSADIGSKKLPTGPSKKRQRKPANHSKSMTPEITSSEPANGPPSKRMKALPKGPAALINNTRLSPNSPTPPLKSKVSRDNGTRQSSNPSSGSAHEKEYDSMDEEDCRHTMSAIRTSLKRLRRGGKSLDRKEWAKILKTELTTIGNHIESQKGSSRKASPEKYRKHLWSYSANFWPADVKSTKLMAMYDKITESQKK
Chain of Protein translocase subunit SecA (Escherichia coli (strain K12)) (P10408 whole entry): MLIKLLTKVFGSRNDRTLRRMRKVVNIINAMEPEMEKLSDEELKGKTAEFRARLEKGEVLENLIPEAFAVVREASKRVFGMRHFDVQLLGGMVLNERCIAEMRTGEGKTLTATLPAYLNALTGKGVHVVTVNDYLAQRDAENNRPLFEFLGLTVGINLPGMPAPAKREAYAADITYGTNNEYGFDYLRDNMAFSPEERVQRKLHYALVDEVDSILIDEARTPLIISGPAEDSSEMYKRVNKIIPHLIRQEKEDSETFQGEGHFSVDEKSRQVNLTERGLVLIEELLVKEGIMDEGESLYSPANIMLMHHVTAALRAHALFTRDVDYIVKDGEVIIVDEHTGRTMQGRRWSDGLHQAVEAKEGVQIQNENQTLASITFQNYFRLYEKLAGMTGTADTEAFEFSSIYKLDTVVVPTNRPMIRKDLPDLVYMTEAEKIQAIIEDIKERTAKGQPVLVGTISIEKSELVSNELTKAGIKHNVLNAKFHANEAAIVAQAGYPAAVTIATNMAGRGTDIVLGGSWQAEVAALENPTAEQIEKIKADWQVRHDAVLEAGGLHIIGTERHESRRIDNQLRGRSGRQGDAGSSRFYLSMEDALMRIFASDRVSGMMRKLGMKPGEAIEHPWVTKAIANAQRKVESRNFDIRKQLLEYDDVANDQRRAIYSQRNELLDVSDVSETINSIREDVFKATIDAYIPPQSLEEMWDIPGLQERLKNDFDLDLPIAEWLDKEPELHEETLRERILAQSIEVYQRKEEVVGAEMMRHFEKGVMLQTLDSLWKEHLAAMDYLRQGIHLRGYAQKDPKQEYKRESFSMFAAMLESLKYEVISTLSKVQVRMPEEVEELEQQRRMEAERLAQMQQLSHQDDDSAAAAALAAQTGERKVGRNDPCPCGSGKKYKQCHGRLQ
Chain of Sialic acid-binding Ig-like lectin 9 (Homo sapiens) (Q9Y336 whole entry): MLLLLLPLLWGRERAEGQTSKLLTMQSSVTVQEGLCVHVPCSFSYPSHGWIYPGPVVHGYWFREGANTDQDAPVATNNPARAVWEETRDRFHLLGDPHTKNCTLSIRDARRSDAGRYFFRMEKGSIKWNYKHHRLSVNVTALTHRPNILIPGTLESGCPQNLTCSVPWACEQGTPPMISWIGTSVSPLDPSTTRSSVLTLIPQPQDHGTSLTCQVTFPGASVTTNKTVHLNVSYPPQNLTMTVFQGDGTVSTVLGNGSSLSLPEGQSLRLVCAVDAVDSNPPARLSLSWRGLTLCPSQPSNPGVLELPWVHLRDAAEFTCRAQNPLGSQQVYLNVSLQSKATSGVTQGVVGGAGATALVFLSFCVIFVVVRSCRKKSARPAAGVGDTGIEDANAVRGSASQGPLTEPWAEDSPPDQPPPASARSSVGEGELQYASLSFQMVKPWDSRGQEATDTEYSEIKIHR

For `CCN(CC)CCNc1ncc(-c2cc(C)no2)c(-c2ccoc2C)n1`, the Percent Effect in [1] is -7.13%; in [2], 20.3%; in experiment [3] it was 6.82%; in experiment [4], 3.2%; with Trypanosoma cruzi it was 2.77%; in experiment [5] it was -3.94%. Besides, the Percent Effect in experiment [6] was 8.74%; in the experiment filed under Homo sapiens, 0.0946%; in experiment [7], 5.38%; in experiment [8], 14.3%; in [9], -20.7%.

In the case of `Cc1cnccc1CN1C[C@@H](O)[C@H](Oc2ccccc2)C1`, the Percent Effect was 4.34% in [1]; -4.05% in experiment [2]; 6.12% in experiment [3]; 0.247% in experiment [4]; 0.593% in the experiment with Trypanosoma cruzi; 3.02% in experiment [5]. In addition, the Percent Effect in [6] was 3.28%; in the experiment filed under Homo sapiens it was 11.6%; in [7] it was 2.15%; in experiment [8] it was -1.3%; in experiment [9], -12.9%.

Take `Cc1cc(C)n(Cc2ccc(C(=O)NCCN3CCOCC3)cc2)n1`: the Percent Effect in experiment [1] is -1.98%; in experiment [2], 4.17%; in experiment [3], -0.277%; in experiment [4], -1.95%; in the experiment with Trypanosoma cruzi, 6.32%; in experiment [5], -0.442%. Besides, the Percent Effect in experiment [6] was 19.6%; in the experiment listed under Homo sapiens it was 5.69%; in experiment [7], 7.37%; in experiment [8], 7.69%; in experiment [9], -6.36%.

For `CN1C(=O)C(C)(C)COc2cc(NS(=O)(=O)Cc3ccccc3)ccc21`, the Percent Effect in [1] is -1.91%; in experiment [2], 16.4%; in [3] it was -12.8%; in experiment [4] it was -8.62%; in the experiment on Trypanosoma cruzi, 3.72%; in experiment [5], -2.73%. For the same compound, the Percent Effect in experiment [6] is 15.6%; in the experiment listed under Homo sapiens, 57.7%; in [7], 7.53%; in [8] it was 12.5%; in [9], -6.62%.

Regarding `Cn1cnc2c1C(COCC1CC1)CN(C(=O)Cc1ccsc1)C2` (stereo unspecified), the Percent Effect is -4.47% in experiment [1]; 10.4% in experiment [2]; -8.29% in experiment [3]; 8.48% in [4]; 6.02% in the experiment on Trypanosoma cruzi; -8.39% in experiment [5]. The Percent Effect in experiment [6] worked out at 7.14%; in the experiment filed under Homo sapiens, 9.25%; in experiment [7], 2.12%; in experiment [8] it was 6.41%; in experiment [9], 84.8%.

With `COCCNC(=O)Cn1nc(C(C)C)c2cnn(C(C)(C)C)c2c1=O`, the Percent Effect was -2.65% in experiment [1]; 5.48% in [2]; -1.93% in experiment [3]; 5.56% in [4]; 3.72% in the experiment on Trypanosoma cruzi; -1.36% in experiment [5]. The Percent Effect in experiment [6] is 17.6%; in the experiment listed under Homo sapiens it was 15.1%; in experiment [7] it was 8.6%; in [8], 15%; in experiment [9] it was -6.24%.

As for `Cc1noc2ncc(C(=O)N3CCCC3c3ccncc3)cc12` (stereo unspecified), the Percent Effect in experiment [1] was -7.65%; in experiment [2] it was 20.2%; in [3], -6.44%; in experiment [4] it was 0.762%; with Trypanosoma cruzi it was 10.1%; in experiment [5], -3.42%. Further, the Percent Effect was 17.4% in [6]; 21.9% in the experiment filed under Homo sapiens; 5.42% in experiment [7]; 24.1% in experiment [8]; -9.53% in experiment [9].

Consider `Cc1sc(NC(=O)CN(C)S(C)(=O)=O)c(C#N)c1C`, for which the Percent Effect in experiment [1] is -2.06%; in [2], 7.79%; in experiment [3], 7.85%; in experiment [4] it was -2.17%; in the experiment on Trypanosoma cruzi, -6.8%; in experiment [5] it was -29%. In addition, the Percent Effect was 13.4% in experiment [6]; 2.12% in the experiment filed under Homo sapiens; 5.29% in experiment [7]; 8.97% in [8]; -6.9% in experiment [9].

`CNS(=O)(=O)c1ccc(C(=O)N2CCCC2Cc2ccccc2)o1` (stereo unspecified): the Percent Effect in [1] was -3.24%; in experiment [2] it was -42.1%; in [3], 1.36%; in [4], -2.48%; with Trypanosoma cruzi, 2.52%; in experiment [5] it was 1.8%. Also, the Percent Effect in experiment [6] was 12.6%; in the experiment listed under Homo sapiens it was 16.6%; in experiment [7], 4.43%; in [8], 16.1%; in experiment [9], -9.41%.

Regarding `CN(CCCOc1ccccc1)C(=O)CN1CCc2cncnc2C1`, the Percent Effect in experiment [1] is -1.71%; in experiment [2] it was 26.3%; in experiment [3], -41.1%; in experiment [4], 4.54%; with Trypanosoma cruzi it was 9.24%; in [5], -0.719%. Further, the Percent Effect was 10.6% in experiment [6]; -5.43% in the experiment filed under Homo sapiens; 30.1% in experiment [7]; 38.3% in [8]; -11.5% in [9].

`COc1ncccc1C(=O)N1CCC(CNC(C)=O)CC1`: the Percent Effect was -4.18% in experiment [1]; 5.33% in [2]; -0.618% in experiment [3]; 3.6% in experiment [4]; -2.43% in the experiment on Trypanosoma cruzi; 1.56% in [5]. Besides, the Percent Effect in [6] is 6.28%; in the experiment listed under Homo sapiens it was -6.88%; in experiment [7], 4.92%; in [8], 13.6%; in experiment [9], -5.96%.

Source of the values: ChEMBL document CHEMBL3988442, “University of Dundee, Small-Polar-MMV Screening Library” (2021).
